Records with an inconclusive call do not appear. Active and inactive are the calls of the source. How the source made its calls, unless noted: active means hit-call score of the fitted dose curve at least 0.9, where 1 is the maximum; inactive means score below 0.9.
Experiments:
[1] = read-out: Monokine induced gamma interferon (MIG), CXCL9 (gene 4283); assay: BSK_3C_MIG: BioMAP Diversity Plus: 3C Assay for Monokine induced gamma interferon (MIG) Biomarker Activity (AID 2283021); conditions: primary human endothelial cells (HUVEC); actives raise or lower the signal;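 on AC50: MIG protein level measured by immunoassay in the treated endothelial cultures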
Procedure, shortened: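 Primary human umbilical vein endothelial cells in the 3C system were exposed to chemical for 24 h, after which MIG was quantified by ELISA. Activity was fitted bidirectionally against DMSO as negative control and baseline.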

[2] = molecular target: human Vitamin D Receptor (VDR), VDR (gene 7421) (UniProt P11473); assay: ATG_VDR_TRANS: Attagene TRANS-FACTORIAL HepG2 Assay for human Vitamin D Receptor (VDR) (AID 2283022; active means hit-call score of the fitted dose curve at least 0.9, where 1 is the maximum)
Sequence of human Vitamin D Receptor (VDR), VDR (gene 7421) (P11473 whole entry, looked up, the tested form may be a part): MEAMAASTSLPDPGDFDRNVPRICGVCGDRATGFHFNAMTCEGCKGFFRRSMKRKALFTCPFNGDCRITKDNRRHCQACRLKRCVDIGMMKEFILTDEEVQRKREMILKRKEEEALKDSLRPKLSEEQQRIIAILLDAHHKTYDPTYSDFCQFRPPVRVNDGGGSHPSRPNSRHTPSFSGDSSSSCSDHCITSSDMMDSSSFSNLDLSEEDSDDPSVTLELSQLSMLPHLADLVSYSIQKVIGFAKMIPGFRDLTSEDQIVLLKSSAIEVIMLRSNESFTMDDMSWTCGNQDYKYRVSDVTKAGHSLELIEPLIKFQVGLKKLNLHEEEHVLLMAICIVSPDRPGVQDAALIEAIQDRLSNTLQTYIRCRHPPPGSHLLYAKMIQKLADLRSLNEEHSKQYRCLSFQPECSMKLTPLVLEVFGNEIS
Procedure, shortened: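 Steps: transfect HepG2 with GAL4-UAS-driven reporter constructs; dose compounds 24 h; isolate RNA, reverse-transcribe, PCR-amplify with 6-FAM-labelled primer extension and HpaI digestion; quantify fragments by capillary electrophoresis relative to DMSO.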

[3] = BSK_3C_SRB: Viability Assessment in the BioMAP Diversity Plus: 3C Assay (AID 2283023); conditions: primary human endothelial cells (HUVEC);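 further: cells read 24 h after compound dosing; fitted both ways against DMSO so a hit may be signal rise or drop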
Procedure, shortened: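 Absorbance at 560 nm of sulforhodamine B-stained (0.1%) total protein served as a cytotoxicity readout in human umbilical vein endothelial cells, 24 h after chemical treatment. Signal was fitted bidirectionally relative to DMSO.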

[4] = read-out: Matrix Metallopeptidase 1 (MMP1), MMP1 (gene 4312); assay: BSK_BE3C_MMP1: BioMAP Diversity Plus: BE3C Assay for Matrix Metallopeptidase 1 (MMP1) Biomarker Activity (AID 2283024); conditions: primary human bronchial epithelial cells; actives raise or lower the signal
Procedure, shortened: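 Primary human bronchial epithelial cells were dosed with test chemicals, and MMP1 levels were measured by ELISA 24 h later. Data were fitted bidirectionally against DMSO as the negative control and activity baseline.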

[5] = BSK_3C_Vis: BioMAP Diversity Plus: 3C Assay for Morphology Visualization (AID 2283025); conditions: primary human endothelial cells (HUVEC);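 further: fitted both ways so gain or loss versus DMSO counts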
Procedure, shortened: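 Human umbilical vein endothelial cells in the 3C system were imaged by light microscopy 24 h after chemical dosing to record cell morphology. Activity was fitted bidirectionally against DMSO as negative control and baseline; the endpoint serves as a background control.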

[6] = BSK_BE3C_SRB: Viability Assessment in the BioMAP Diversity Plus: BE3C Assay (AID 2283028); conditions: primary human bronchial epithelial cells
Procedure, shortened: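 Cells (human bronchial epithelial, primary) are treated with chemicals, and after 24 h the parallel cultures are fixed in 10% TCA. These are then stained with 0.1% SRB and read at 560 nm. Gain or loss of signal is fitted relative to DMSO.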

[7] = read-out: Thrombomodulin, THBD (gene 7056); assay: BSK_3C_Thrombomodulin: BioMAP Diversity Plus: 3C Assay for Thrombomodulin Biomarker Activity (AID 2283029); conditions: primary human endothelial cells (HUVEC); actives raise or lower the signal
Procedure, shortened: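 Primary human umbilical vein endothelial cells (3C system) were exposed to chemical for 24 h, then thrombomodulin levels were measured by ELISA. Activity was fitted bidirectionally against the DMSO negative control as baseline.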

[8] = read-out: Urokinase-type plasminogen activator receptor (uPAR), PLAUR (gene 5329); assay: BSK_4H_uPAR: BioMAP Diversity Plus: 4H Assay for Urokinase-type plasminogen activator receptor (uPAR) Biomarker Activity (AID 2283030); conditions: primary human endothelial cells (HUVEC); actives raise or lower the signal
Procedure, shortened: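 Cell-surface uPAR ELISA signal, measured 24 h after dosing human umbilical vein endothelial cells, was analyzed with bidirectional fitting relative to DMSO. Parallel SRB staining of total protein tracked overt cytotoxicity.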

[9] = read-out: Vascular endothelial growth factor receptor 2 (Homo sapiens) (UniProt P35968); assay: BSK_4H_VEGFRII: BioMAP Diversity Plus: 4H Assay for Vascular endothelial growth factor receptor 2 (VEGFR2) Biomarker Activity (AID 2283031); conditions: primary human endothelial cells (HUVEC); actives raise or lower the signal
Procedure, shortened: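 ELISA read-out of VEGFRII in primary human umbilical vein endothelium, taken 24 h after chemical treatment. Responses are expressed relative to DMSO, with bidirectional fitting.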

[10] = read-out: Human Leukocyte Antigen - DR isotype (HLADR), HLA-DRA (gene 3122); assay: BSK_BE3C_HLADR: BioMAP Diversity Plus: BE3C Assay for Human Leukocyte Antigen - DR isotype (HLADR) Biomarker Activity (AID 2283032); conditions: primary human bronchial epithelial cells; actives raise or lower the signal
Procedure, shortened: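 Human primary bronchial epithelial cells in the BE3C system were exposed to chemicals for 24 h, after which HLA-DR levels were quantified by ELISA. Activity was fitted bidirectionally, gain or loss of signal, against DMSO as negative control and baseline.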

[11] = read-out: Vascular cell adhesion molecule 1 (VCAM1), VCAM1 (gene 7412); assay: BSK_4H_VCAM1: BioMAP Diversity Plus: 4H Assay for Vascular cell adhesion molecule 1 (VCAM1) Biomarker Activity (AID 2283033); conditions: primary human endothelial cells (HUVEC); actives raise or lower the signal
Procedure, shortened: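 Primary human umbilical vein endothelial cells were exposed to chemicals for 24 h, after which VCAM-1 was quantified by ELISA. Responses were fitted bidirectionally against DMSO as negative control and activity baseline.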

[12] = read-out: Interferon-gamma inducible Protein 10 (IP10), CXCL10 (gene 3627); assay: BSK_BE3C_IP10: BioMAP Diversity Plus: BE3C Assay for Interferon-gamma inducible Protein 10 (IP10) Biomarker Activity (AID 2283034); conditions: primary human bronchial epithelial cells; actives raise or lower the signal
Procedure, shortened: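 Human primary bronchial epithelial cells were exposed to chemicals for 24 hours, after which IP-10 levels were measured by ELISA. Data were fitted bidirectionally against DMSO, which served as the negative control and activity baseline.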

[13] = read-out: Monokine induced gamma interferon (MIG), CXCL9 (gene 4283); assay: BSK_BE3C_MIG: BioMAP Diversity Plus: BE3C Assay for Monokine induced gamma interferon (MIG) Biomarker Activity (AID 2283035); conditions: primary human bronchial epithelial cells; actives raise or lower the signal
Procedure, shortened: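 MIG level was determined by ELISA after 24 h chemical treatment of primary human bronchial epithelial cells. Values were fitted bidirectionally with DMSO as the negative control and activity baseline.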

[14] = read-out: Transforming growth factor beta 1 (TGFb1), TGFB1 (gene 7040); assay: BSK_BE3C_TGFb1: BioMAP Diversity Plus: BE3C Assay for Transforming growth factor beta 1 (TGFb1) Biomarker Activity (AID 2283036); conditions: primary human bronchial epithelial cells; actives raise or lower the signal
Procedure, shortened: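 Human primary bronchial epithelial cells (BE3C system) were dosed with chemical and TGF-b1 levels measured by ELISA at 24 h. Activity was fitted bidirectionally relative to DMSO negative control as baseline.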

[15] = read-out: Plasminogen activator inhibitor-1 (PAI1), SERPINE1 (gene 5054); assay: BSK_BE3C_PAI1: BioMAP Diversity Plus: BE3C Assay for Plasminogen activator inhibitor-1 (PAI1) Biomarker Activity (AID 2283037); conditions: primary human bronchial epithelial cells; actives raise or lower the signal
Procedure, shortened: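 Human primary bronchial epithelial cells were exposed to chemical for 24 h, then PAI-1 was quantified by ELISA. Activity was fitted bidirectionally relative to the DMSO negative control baseline.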

[16] = read-out: urokinase plasminogen activator (uPA), PLAU (gene 5328); assay: BSK_BE3C_uPA: BioMAP Diversity Plus: BE3C Assay for urokinase plasminogen activator (uPA) Biomarker Activity (AID 2283038); conditions: primary human bronchial epithelial cells; actives raise or lower the signal;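 further: uPA protein level quantified by ELISA in cell cultures; uPA read one day after compound addition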
Procedure, shortened: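 Bronchial epithelial cells (human, primary); chemical 24 h; uPA by ELISA; bidirectional fit vs DMSO. SRB (0.1%, after 10% TCA fixation, 560 nm) in parallel cultures for cytotoxicity.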

[17] = read-out: Urokinase-type plasminogen activator receptor (uPAR), PLAUR (gene 5329); assay: BSK_BE3C_uPAR: BioMAP Diversity Plus: BE3C Assay for Urokinase-type plasminogen activator receptor (uPAR) Biomarker Activity (AID 2283039); conditions: primary human bronchial epithelial cells; actives raise or lower the signal
Procedure, shortened: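 Primary human bronchial epithelial cells were dosed with chemical and harvested 24 h later; uPAR was quantified by ELISA. Activity was fitted bidirectionally against DMSO as negative control and baseline.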

[18] = read-out: Interleukin-6 (IL6), IL6 (gene 3569); assay: BSK_CASM3C_IL6: BioMAP Diversity Plus: CASM3C Assay for Interleukin-6 (IL6) Biomarker Activity for (AID 2283040); conditions: primary human coronary artery smooth muscle cells; actives raise or lower the signal
[19] = BSK_4H_SRB: Viability Assessment in the BioMAP Diversity Plus: 4H Assay (AID 2283027); conditions: primary human endothelial cells (HUVEC);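 further: cells exposed to compound for 24 h before staining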
Procedure, shortened: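 Absorbance at 560 nm of SRB-stained total protein served as the viability read-out in confluent primary human umbilical vein endothelium 24 h after chemical treatment. Curves were fitted bidirectionally against DMSO as negative control.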

[20] = read-out: Pselectin, SELP (gene 6403); assay: BSK_4H_Pselectin: BioMAP Diversity Plus: 4H Assay for Pselectin Biomarker Activity (AID 2283026); conditions: primary human endothelial cells (HUVEC); actives raise or lower the signal
Procedure, shortened: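 Primary human umbilical vein endothelial cells were exposed to test chemical for 24 h, then cell-surface P-selectin was quantified by ELISA. Activity was fitted bidirectionally against DMSO as negative control and baseline.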

Measured: AC50

Oc1ccccc1Cl
not listed: [19] | [20]
inactive: all other assays above

OCCCBr
not listed: [10] | [19] | [20]
inactive: all other assays above

Nc1ccc([N+](=O)[O-])cc1
not listed: [19] | [20]
inactive: all other assays above

Clc1ccc(Cl)c(Cl)c1
not listed: [19] | [20]
inactive: all other assays above

CC(C)(C)C(O)(CCc1ccc(Cl)cc1)Cn1cncn1 (centres undefined)
not listed: [8] | [10] | [20]
inactive: all other assays above

CCOC(=O)[C@]1(c2ccccc2)Oc2ccccc2[C@@H]1N
active: [3] 24.7 µM | [5] 39 µM | [8] 10.3 µM | [10] 20 µM | [11] 7.44 µM
not listed: [19] | [20]
inactive: all other assays above

CCCCC(CC)COC(=O)c1ccc(C(=O)OCC(CC)CCCC)c(C(=O)OCC(CC)CCCC)c1 (centres undefined)
not listed: [19] | [20]
inactive: all other assays above

Oc1ccc2ccc3cccc4ccc1c2c34
inactive: [2] | [4] | [6] | [7] | [9] | [16] | [18]
active: [1] 37.6 µM | [3] 30 µM | [5] 37.5 µM | [8] 30.4 µM | [11] 34 µM | [12] 31.3 µM | [13] 31.2 µM | [15] 27.5 µM | [17] 33 µM

c1ccc(NNc2ccccc2)cc1
not listed: [10] | [19] | [20]
inactive: all other assays above

OCCOCCO
not listed: [2]
inactive: all other assays above

CC(O)CCO (centres undefined)
not listed: [10] | [19] | [20]
inactive: all other assays above

[As]#[In]
not listed: [2]
inactive: all other assays above

CCC12COCN1COC2
not listed: [2]
inactive: all other assays above

Brc1ccc(Oc2ccccc2)cc1
active: [3] 28.9 µM
not listed: [19] | [20]
inactive: all other assays above

Source: PubChem BioAssay (EPA / NIEHS)
